In the library only some 17% were active in any assay of this set; here they are far more common.
DT40 TDP1 CPT = growth inhibition of DT40 Tdp1-/-;hTDP1 cells with camptothecin (screen for TDP1 inhibitors) | 420,000 tested, 12% active | AID 686979 | Potency, µM (highest dose often 46.2 µM), for the others: top-dose activity change, negative = growth inhibition, hits mostly inhibitors | chicken DT40 Tdp1-/-;hTDP1 cells + 20 nM CPT, ATP luminescence, 48 h; also: % is scaled to controls: 0 for no effect and ±100 for the full control effect; nearly all actives have a fitted effect of over 55% in size
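Chicken DT40 Tdp1-/- cells stably complemented with human TDP1 were seeded at 400 cells/well in medium containing 20 nM camptothecin, exposed to pin-transferred compounds, and grown at 37 °C for at least 48 hr. Viability was read as ATP luminescence.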
ATXN2 expr inh = ATXN2 expression inhibition | HEK-293 ATXN2-luciferase reporter, luminescence, 24 h | Potency, µM (top dose mostly 57 µM), inactives show at the top dose activity change, negative = inhibition, hits mostly inhibitors | 360,000 tested, 0.72% active | AID 1745845; also: % is scaled to controls: 0 for no effect and ±100 for the full control effect; nearly all actives have a fitted effect of over 55% in size
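qHTS (up to 57 uM final) was run with 24 h compound exposure of reporter cells at 37 °C. Each well was multiplexed: SteadyGlo luminescence measured ATXN2-luciferase expression after a fluorogenic Gly-Phe-AFC viability readout (25 uM final).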
DT40 TDP1 no CPT = qHTS for Inhibitors of human tyrosyl-DNA phosphodiesterase 1 (TDP1): qHTS in cells in absence of CPT; 420,000 tested, 15% active; DT40 Tdp1-/- hTDP1 cells, no CPT, ATP luminescence, 48 h; Potency, µM (top dose mostly 46.2 µM), inactives show at the top dose activity change, negative = growth inhibition, most hits filed as inhibitors; AID 686978, 2013; also: % is scaled to controls: 0 for no effect and ±100 for the full control effect; nearly all actives have a fitted effect of over 55% in size
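Camptothecin absent (DMSO only). Human TDP1-complemented DT40 knockout cells, 400 cells/well, 37 °C for minimum 48 hr; ATP measured via CellTiter-Glo, 30 min dark incubation, luminescence.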
HepG2 tox = counter-screen for TGF-b inhibitors: cytotoxicity in HepG2 cells; HepG2 CAGA-GFP viability, ATP luminescence, 18 h; Potency, µM (titrated, usually from 46.1 µM), for inactives: top-dose activity change, negative = cytotoxicity, actives largely listed as cytotoxic; 410,000 tested, 0.76% active; AID 588856
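HepG2 CAGA-GFP cells (1000/well, DMEM with 1% FBS) received compound, then TGF-beta at 500 pg/mL final, and were incubated 18 hours at 37 degrees C. Viability was read by CellTiter-Glo luminescence. Media-only wells were set as complete cell-killing and DMSO as no toxicity.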
S2 tox = reduces viability in counter-screen for ATXN expression inhibitors; S2 cells (HEK-293 line with an ATXN2-luciferase reporter) viability, CellTiter-Fluor protease fluorescence, 24 h; 400,000 tested, 0.49% active; Potency, µM (doses to about 56.7 µM), hits mostly cytotoxic; also: nearly all actives have a fitted effect of over 40% in size
TGFb SMAD3 inh = blocks TGF-b signaling; HepG2 CAGA-GFP TGF-b/SMAD3 reporter, GFP fluorescence, 18 h; TGF-beta stimulated, 500 pg/mL final; AID 588855; 410,000 tested, 1.2% active; Potency, µM (highest dose often 46.1 µM), without a hit: top-dose activity, negative = inhibition, hits mostly inhibitors; also: % is scaled to controls: 0 for no effect and ±100 for the full control effect; nearly all actives have a fitted effect of over 65% in size
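HEPG2 CAGA-GFP reporter cells (1000/well, DMEM with 1% FBS) received compounds, then recombinant TGF-beta at 500 pg/mL final for 18 hours at 37 degrees C. Per-cell GFP summed per well was normalised to unstimulated and stimulated DMSO controls before curve fitting.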
Active calls of the source: *; i = inactive; ? = inconclusive; . = no result shown; ! = repeats disagree. Calls follow the shape of the dose curve; as a rule, active = well fitted curve in the direction sought with a large enough effect; inconclusive = small, poorly fitted or top-dose-only effect, or another doubt; inactive = no such curve, though single readings can be large; an effect the other way counts as inactive or inconclusive. Potency is read from the fitted curve at half-maximal effect.

SMILES | DT40 TDP1 CPT | ATXN2 expr inh | DT40 TDP1 no CPT | HepG2 tox | S2 tox | TGFb SMAD3 inh
O=C(C(=O)N1CCCCC1)c1cn(CC(=O)N2CCCCCC2)c2ccccc12 | -1.0% | -8.5% | 4.8% | 0.0% | ? | -19.1%
CCN(CC)c1nc2c(S(=O)(=O)c3cccc(Cl)c3)nnn2c2ccsc12 | 8.2µM* | . | 20.6µM* | -25.9% | . | ?
Cc1cccc(/C(N)=N/OC(=O)N2c3ccccc3Sc3ccccc32)c1 | ? | -19.6% | 20.6µM* | -37.6% | i | 8.3%
O=C(/C=C/c1cccnc1)c1ccc(O)cc1 | ? | 35.0% | 14.6µM* | -3.3% | i | ?
COc1cc(OC)c(C#N)c(S(=O)(=O)Cc2ccccc2)c1 | -2.5% | -3.6% | -8.5% | 1.3% | i | -8.5%
CCOC(=O)c1ccccc1NC(=O)COC(=O)c1cc([N+](=O)[O-])ccc1N1CCOCC1 | ? | -10.8% | 6.51µM* | 0.0% | ? | -13.5%
CCOC(=O)C1(CCCc2ccccc2)CCN(C(=O)c2n[nH]c(CC)c2C)CC1 | 23.1µM* | . | 13µM* | -29.8% | i | ?
CC(C(=O)NC1CCCC1)n1c(C2CC2)nc2ccccc21 (centres undefined) | -21.2% | . | -0.1% | . | . | .
CC(C)c1ccc(NC(=O)Cc2ccc(NC(=O)N3CCCCc4ccccc43)cc2)cc1 | 18.4µM* | 1.1% | 20.6µM* | -8.8% | i | 19.5%
O=C(c1cc(-c2ccncc2)nc2ccccc12)N1CCN(c2ccccn2)CC1 | 8.91µM* | -18.3% | 11.2µM* | -17.9% | ? | 38.1%
Cc1ccc(OCC(=O)Nc2cccc(-c3nnc(-c4ccccc4)o3)c2)cc1 | 16.4µM* | 57.0% | 16.4µM* | -14.9% | i | 0.2%
CCCCNC(=O)c1sc2ncccc2c1-n1cccc1 | 11.6µM* | 16.6% | -28.3% | -2.1% | ? | 5.8%
CC1(C)COC(Cn2c3ccccc3c3ccccc32)O1 (centres undefined) | ? | -24.7% | ? | 17.9% | i | -13.4%
Cn1c(SCC(=O)N2CCCc3ccccc32)ncc(C(=O)Nc2ccccc2)c1=O | -12.4% | . | -0.3% | -3.7% | . | -22.4%
N#CCc1ccc(OC(=O)c2cccnc2Cl)cc1 | -19.7% | 30.3% | -17.1% | 7.3% | i | 10.7%
CCOC(=O)c1[nH]c2cc3c(cc2c1NC(=O)CN1CCC(C)CC1)OCO3 | 17.8µM* | -2.7% | 11.2µM* | -23.2% | ? | ?
CC(OC(=O)Cc1n[nH]c(=O)c2ccccc12)C(=O)Nc1cc(Cl)cc(Cl)c1 (centres undefined) | ? | 4.1% | 23.1µM* | -17.2% | i | ?
COCCNC(=O)c1ccc2c(c1)nc(C)n2-c1cc(OC)c(OC)c(OC)c1 | 2.0% | 6.3% | 7.4% | 1.7% | i | 6.4%
COc1cc(=O)n2c(c1C(=O)NCc1ccc3c(c1)OCO3)CCN(C(=O)c1cccc(F)c1)CC2 | 0.3% | . | 4.6% | . | i | .
CC1(C(=O)Nc2cccnc2)Cc2c(-c3cccc(C(F)(F)F)c3)ccnc2O1 (centres undefined) | 16.4µM* | -34.2% | 23.1µM* | -38.8% | i | ?
Cc1ccc(/C=C/c2onc(C)c2S(=O)(=O)N2CCC(C(=O)Nc3cc(C)ccc3C)CC2)cc1 | -16.2% | 12.5% | -14.7% | -2.5% | i | -7.6%
CCC(C)NC(=O)CSc1nc2n[nH]c(C)c2c(=N)n1-c1cc(Cl)ccc1C (centres undefined) | ? | -25.2% | 16.4µM* | -14.3% | ? | ?
CC(C)Cn1c(N)c(C(=O)COC(=O)c2ccc(Br)cc2)c(=O)n(C)c1=O | ? | ? | 23.1µM* | -5.6% | i | -25.5%
Cc1c(Cl)c([N+](=O)[O-])nn1CCCC(=O)N1CCN(c2ccccc2)CC1 | 14.6µM* | -15.5% | -16.1% | -11.1% | i | -1.0%
Cc1nn(CC(=O)N(C)Cc2ccccc2)c(=O)c2cccn12 | -8.8% | . | -2.3% | 4.0% | i | 25.2%
SMILES | DT40 TDP1 CPT | ATXN2 expr inh | DT40 TDP1 no CPT | HepG2 tox | S2 tox | TGFb SMAD3 inh
CCCCCCCCCCCCN1[C@@H](CC(C)=O)c2cc(C(F)(F)F)ccc2S1(=O)=O | ? | 16.1% | ? | -3.4% | i | ?
Cc1ccccc1-c1cnc(C(O)c2ccc(F)c(F)c2)[nH]1 (centres undefined) | -6.1% | 17.8% | -14.4% | -17.5% | i | 2.7%
Cc1ccc(O)c(CNc2nc3ccccc3n2C(C)C)c1 | ? | -7.3% | ? | -36.7% | i | ?
Cc1oc(-c2cccs2)cc1C(=O)N1CCCC(C)(C(=O)O)C1 (centres undefined) | 0.8% | 16.6% | -14.9% | 3.0% | i | 3.6%
O=C(NN=Cc1cc([N+](=O)[O-])ccc1O)c1cccc2ccccc12 | 7.31µM* | ? | 7.31µM* | -35.1% | . | ?
CCOC(=O)C1(Cc2ccccc2C)CCCN(S(=O)(=O)c2cccnc2)C1 (centres undefined) | ? | -28.0% | 16.4µM* | -13.7% | i | -4.8%
CCCCCNc1nc(N2CCCC2)c2c(c1C#N)CCN(C)C2 | 23.1µM* | -22.2% | 23.1µM* | 22.4µM* | ? | ?
COc1ccc(CNC(=O)CN(c2ccccc2OC)S(=O)(=O)c2cccs2)cc1 | 16.4µM* | . | ? | -4.3% | i | 9.2%
CCc1ccc2c(c1)C(c1ccc([N+](=O)[O-])cc1)=NNC(c1ccc(C)cc1)=N2 | -21.0% | 3.0% | ? | 3.7% | i | 6.5%
COc1cc2c(cc1OC)C(COc1ccccc1OC)N(C(=O)c1ccccc1OC)CC2 (centres undefined) | ? | -11.2% | 18.4µM* | -14.8% | i | -0.7%
O=S(=O)(c1ccc(-c2csc(=Nc3ccccc3)n2CCCN2CCOCC2)cc1)N1CCOCC1 | ? | -11.1% | ? | -24.8% | i | -2.4%
Cc1cc(S(=O)(=O)C(CNC(=O)COc2ccc(Cl)cc2)c2cccs2)ccc1F (centres undefined) | 2.59µM* | . | ? | -6.8% | . | -4.0%
O=c1c(-c2cc(F)cc(F)c2)nc2cnc(N3CCOCC3)nc2n1C1CC1 | -4.7% | . | -1.4% | . | . | .
CCOc1ccc(OCc2ccc(C(=O)N/N=C(\C)c3ccccn3)cc2)cc1 | 0.92µM* | 2.82µM* | 0.651µM* | -4.3% | ? | -23.3%
O=C(N/N=C/c1ccsc1)c1cc(-c2ccncc2)nc2ccccc12 | 3.66µM* | -17.7% | 3.26µM* | 9.3% | ? | ?
